SW480 rerep – A quantitative high throughput screen for small molecules that induce DNA re-replication in SW480 colon adenocarcinoma cells. Potency, µM (series often up to 46.1 µM), without a hit: top-dose re-replication activation, usual class: activators. AID 624297, 2012. 340,000 compounds, 1.8% hits. SW480 DNA re-replication, Hoechst DNA content imaging, 48 h; also: % of control where 0% means no effect; nearly all actives have a fitted effect of over 55% in size
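SW480 cells exposed to compounds for 48 hr at 37 C, 5% CO2, then Hoechst-stained 40 min. Nuclear DNA content imaged by fluorescence scanning (405 nm excitation, 500-530 nm emission); re-replication scored as increased high-intensity nuclei.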
KB-3-1 tox – qHTS assay for MDR1-selective chemotherapeutics: Primary screen using the parental adenocarcinoma cell KB-3-1. AID 1347075, 2019. Potency, µM (highest dose often 46.1 µM), hits mostly cytotoxic. KB-3-1 viability, CellTiter-Glo ATP luminescence, 72 h. 400,000 compounds, 1.4% hits; also: % is scaled to controls: 0 for no effect and ±100 for the full control effect; nearly all actives have a fitted effect of over 60% in size
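Here the drug-naive KB-3-1 line serves as comparator for MDR sub-line selectivity; cells received compound titrations, 72 h at 37 °C, then CellTiter-Glo readout.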
MCF10A rerep – A quantitative high throughput screen for small molecules that induce DNA re-replication in MCF 10a normal breast cells. Potency, µM (titrated, usually from 46.1 µM), without a hit: at the highest dose activity, positive = re-replication, most hits filed as activators. MCF 10A DNA re-replication, Hoechst nuclear intensity, 48 h. 350,000 compounds, 2.9% hits. AID 624296, 2012; also: % of control where 0% means no effect; nearly all actives have a fitted effect of over 50% in size
KB-V1 MDR tox – qHTS assay for MDR1-selective chemotherapeutics: Primary screen using the drug-selected MDR subline cells KB-V1. KB-V1 MDR cells viability, CellTiter-Glo, 72 h. Potency, µM (top dose mostly 46.1 µM), usual class: cytotoxic. 400,000 compounds, 3.4% hits. AID 1347076, 2019; also: % is scaled to controls: 0 for no effect and ±100 for the full control effect; nearly all actives have a fitted effect of over 60% in size
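Readout: CellTiter-Glo luminescence, 10 min after addition. Cells: KB-V1 MDR subline, 72 h at 37 degrees C with compound. Analysis: corrected, normalized data fitted to concentration-effect curves.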
HT1080-NT tox – qHTS for induction of synthetic lethality in tumor cells producing 2HG: qHTS for the HT-1080-NT fibrosarcoma cell line | HT-1080-NT fibrosarcoma viability, CellTiter-Glo ATP luminescence, 48 h | Potency, µM (titrated, usually from 46.1 µM), without a hit: top-dose activity, negative = less viability, usual class: cytotoxic | 360,000 compounds, 1.6% hits;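 also: NT is the 2HG producing partner of a matched IDH1 knockdown line; 0% = DMSO-treated cells and -100% = media-only wells without cells; nearly all actives have a fitted effect of over 55% in size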
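HT-1080-NT fibrosarcoma cells (2HG-overproducing), 750 cells/well in RPMI with 5% FBS, dosed after 2 h and incubated 48 h at 37C. CellTiter-Glo luminescence normalized to DMSO and no-cell wells; concentration-response curves fitted and classed.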
HT1080 IDH1KD tx – qHTS for induction of synthetic lethality in tumor cells producing 2HG: qHTS for the HT-1080-IDH1KD cell line. HT-1080 IDH1 knockdown viability, ATP luminescence, 48 h. AID 686971, 2013. 360,000 compounds, 2% hits. Potency, µM (top dose mostly 46.1 µM), inactives show at the highest dose activity, negative = toxicity, actives largely listed as cytotoxic;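 also: 0% = DMSO wells and -100% = cell-free medium wells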
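After a 2 h attachment period, IDH1KD HT-1080 cells took pin-transferred compound for 48 h at 37 °C; ATP-based luminescence after 10 min room-temperature reagent incubation reported viability.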
* = called active by the depositor; i = inactive; u = inconclusive; x = no result given; [ ] = another dose, or the depositor's remark. An excerpt weighted towards active compounds, which were near 7.9% of everything screened. Calls follow the shape of the dose curve; as a rule, active = well fitted curve in the direction sought with a large enough effect; inconclusive = small, poorly fitted or top-dose-only effect, or another doubt; inactive = no such curve, though single readings can be large; an effect the other way counts as inactive or inconclusive. Potency is read from the fitted curve at half-maximal effect.

SMILES	SW480 rerep	KB-3-1 tox	MCF10A rerep	KB-V1 MDR tox	HT1080-NT tox	HT1080 IDH1KD tx
CC(=O)c1c(C)nc2ccccn12	-1%	i	3%	i	15%	2%
Cc1cc(NC(=O)/C=C/c2cccc(Cl)c2)n(-c2nc3ccccc3[nH]2)n1	u	u	21µM*	u	-4%	-9%
COc1ccc(/C=N/Nc2ncc(Br)cn2)c(OC)c1	-30%	i	-5%	i	7%	3%
COc1ccc(C2=NN(C(=O)c3ccccc3)C(c3ccc(OC)c(OC)c3)C2)cc1OC (centres undefined)	-6%	i	14%	i	0%	-6%
O=C(N/N=C/c1ccco1)c1ccncc1	-14%	i	-4%	i	-1%	30%
O=C(Nc1ccc(Cl)c(Cl)c1)c1ccc(Cn2c(=O)[nH]c3ccsc3c2=O)cc1	1%	u	16µM*	i	-10%	-5%
O=C(N/N=C/c1ccccc1O)NC12CC3CC(CC(C3)C1)C2	-5%	i	u	i	u	u
O=C(/C=C/c1ccccc1Cl)c1cccnc1	u	i	5.8µM*	u	u	u
COc1ccc(C(=O)Nc2ccc3ccccc3c2)c(OC)c1	1%	u	u	18µM*	-6%	-11%
CCC/C(C#Cc1ccsc1)=C1/c2ccccc2C(=O)N1c1ccccc1	u	i	23µM*	u	-30%	u
O=C(c1ccccc1)N1CCN(Cc2ccccc2)CC1	17%	i	13µM*	i	21%	-7%
CC(C)CCOc1ccc(C2(C)NC(=O)NC2=O)cc1 (centres undefined)	2%	i	-6%	u	-3%	0%
O=C(NCc1ccccc1)c1cc2nc(C3CC3)cc(C(F)(F)F)n2n1	-2%	i	9%	23µM*	22%	1%
N#Cc1ncc(Br)cn1	x	x	x	x	1%	14%
Cc1cccc(C(=O)n2nc(C)c(S(=O)(=O)N3CCOCC3)c2C)c1	x	i	x	i	x	x
Cc1cc(N=Cc2c(O)ccc3cc(Br)ccc23)no1	-693%	i	13µM*	i	-21%	-27%
Cc1cccc(N2C(=O)CS(=O)(=O)C23C(=O)N(Cc2c(F)cccc2Cl)c2ccccc23)c1 (centres undefined)	x	i	x	5.8µM*	x	x
CCSc1nnc(NC(=O)CSc2nnc(Cc3cccn3C)n2CCc2ccccc2)s1	2%	i	-2%	8.2µM*	1%	-9%
CC(C)Nc1ccc(-c2nc(-c3ccco3)no2)cc1[N+](=O)[O-]	x	i	x	i	x	x
COc1ccccc1NC(=O)CSc1nnc(Cc2cccn2C)n1CCc1ccccc1	3%	i	-1%	i	12%[9.24 µM]	-5%
O=C(NCc1ccc(F)cc1)C1CCN(c2cnccn2)CC1	-4%	i	-1%	i	-9%	-13%
COc1ccc(/C=N/NC(=O)c2ccn[nH]2)cc1COc1ccc([N+](=O)[O-])c(C)c1	u	i	2%	i	u	u
CCc1cc(=O)oc2c(C)c(OCC(=O)N3CCC(C(=O)O)CC3)ccc12	-9%	i	-31%	u	-1%	-4%
COc1ccccc1C(=O)Nc1nnc2n1CCS2	x	i	x	u	x	x
CN(C)/C=C/C(=O)c1ccc(-n2cccc2)cc1	-19%	i	u	u	-5%	0%
SMILES	SW480 rerep	KB-3-1 tox	MCF10A rerep	KB-V1 MDR tox	HT1080-NT tox	HT1080 IDH1KD tx
COc1ccc(NC(=O)C2CCN(c3cc(C)nc4c(-c5ccc(Cl)cc5)c(C)nn34)CC2)cc1	x	i	x	i	x	x
CCOc1ccc(Cn2c3ccc(OC)cc3c3nc4ccccc4nc32)cc1OC	u	i	7.3µM*	i	-30%	u
O=C(CSc1nc2ccccc2n1Cc1ccccc1Cl)NCc1ccccc1	x	i	x	i	x	x
Cc1[nH]c2ccccc2c1C(O)CN1CCN(c2cccc(C(F)(F)F)c2)CC1 (centres undefined)	-2%[9.22 µM]	15µM*	u	u	u	u
Cc1nc(SCC(=O)O)c2oc3ccccc3c2n1	-2%	i	584%[0.0737 µM]	i	-3%	-18%
N=C1SCC(=O)N1/N=C/c1ccccc1	u	7.3µM*	23%	6.5µM*	12%	16%
O=C(CCC1CCCC1)Nc1ccc(C(=O)NCc2cccnc2)cc1	7%	i	u	i	5.2µM*	6.5µM*
Cc1cc(OCC(O)CN2CCN(c3ccccn3)CC2)cc(C)c1Cl (centres undefined)	-6%	i	u	i	16µM*	u
COc1cccc(CNc2ncnc3onc(-c4ccc(F)cc4)c23)c1	x	i	x	i	x	x
O=C(CNS(=O)(=O)c1ccc(Cl)c(C(F)(F)F)c1)NC1CCCCC1	-18%	i	-4%	i	2%[9.24 µM]	9%
COC(=O)COc1ccc(NS(=O)(=O)c2cccc([N+](=O)[O-])c2)cc1	-26%	i	16%	i	-4%	-15%
Cc1oncc1-c1csc(-c2ccccc2Cl)n1	i[1.84 µM]	u	-4%	13µM*	17%	-2%
CCOC(=O)C(C(C)=O)C(c1ccc(OC)cc1)C(C(C)=O)C(=O)OCC (centres undefined)	0%	i	-3%	i	3%	5%
CCSc1nnc2n1C(C)(C)Cc1ccccc1-2	u	i	-1%	i	2%	-1%
COc1cccc(NC(=O)c2oc3ccc(S(=O)(=O)N4CCCCCC4)cc3c2C)c1	x	i	x	i	x	x
Cc1cccc(/C=C/C(=O)c2ccc(NC3=NCCCS3)cc2)c1	9.2µM*	u	u	u	u	u
CCCCCNC1=CC(=O)CC(c2ccccc2)C1 (centres undefined)	u	u	u	15µM*	u	-11%[9.24 µM]
Cc1ncc([N+](=O)[O-])n1CC(=O)Nc1ccc(F)c(Cl)c1	-10%	i	0%	i	5%	8%

High-throughput results deposited in PubChem by National Center for Advancing Translational Sciences (NCATS).
